Assay results taken from PubChem BioAssay AID493168 (National Center for Advancing Translational Sciences (NCATS), 2011).
Results filed as inconclusive are left out. Values without a mark were called inactive. Active and inactive are the calls of the source. Calls come from the whole dose curve; as a rule, active = well fitted inhibition curve with a large enough effect; inconclusive = small, poorly fitted or top-dose-only effect, or effect the other way; inactive = flat fitted curve, though single readings scatter.

Target: Ubiquitin carboxyl-terminal hydrolase 2 (Homo sapiens) (UniProt O75604)
Sequence (O75604 whole entry, looked up): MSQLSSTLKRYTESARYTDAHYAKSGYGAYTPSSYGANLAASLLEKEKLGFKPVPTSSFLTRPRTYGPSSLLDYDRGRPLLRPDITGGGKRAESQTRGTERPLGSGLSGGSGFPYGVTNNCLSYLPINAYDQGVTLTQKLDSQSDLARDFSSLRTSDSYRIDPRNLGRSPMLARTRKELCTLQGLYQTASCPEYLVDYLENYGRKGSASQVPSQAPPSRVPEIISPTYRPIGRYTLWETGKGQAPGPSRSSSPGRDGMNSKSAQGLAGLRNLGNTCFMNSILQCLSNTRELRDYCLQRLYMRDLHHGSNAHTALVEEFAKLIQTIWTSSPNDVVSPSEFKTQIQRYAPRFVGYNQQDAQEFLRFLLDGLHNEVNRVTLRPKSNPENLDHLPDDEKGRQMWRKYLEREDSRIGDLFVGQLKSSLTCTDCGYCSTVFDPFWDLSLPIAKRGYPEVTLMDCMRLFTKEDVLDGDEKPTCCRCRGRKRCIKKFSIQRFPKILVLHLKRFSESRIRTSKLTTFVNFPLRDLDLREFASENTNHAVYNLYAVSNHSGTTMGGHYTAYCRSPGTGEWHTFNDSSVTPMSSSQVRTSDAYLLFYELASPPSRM
Assay: Confirmation Assay for Inhibitors of Ubiquitin-specific Protease USP2a Using CHOP2 as the Reporter; note: nearly all actives have a fitted effect of over 55% in size;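 for activity change, negative = inhibition: plate controls were DMSO wells for no effect and full inhibition by NEM control for full effect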
Conditions: USP2 core, Ub-CHOP2 coupled reporter fluorescence; series mostly up to 38.3 µM; activity change, negative = inhibition: at the top concentration
How it was run: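 Ub-CHOP2 cleavage coupled to reporter activation was read by fluorescence after 60 min at RT, with 25 nM final Ub-CHOP2 and substrate. Enzyme (10 nM final USP2 core) first sat 30 min with compound; data were normalized to NEM and fitted to concentration-response curves.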
Potency is the fitted concentration of half-maximal effect.

SMILES	activity change, negative = inhibition [%]	Potency
COc1ccc(-c2nc(Cn3c(SCc4ccc(F)cc4)nc4ccncc43)c(C)o2)cc1OC	-0.811	
CC(NC(=O)COc1ccccc1-c1ccccc1)c1ccccc1 (configuration not stated)	2.1	
O=C(CC(C(=O)O)C1CCCO1)NCCc1ccc2c(c1)OCO2 (configuration not stated)	4.46	
CCOc1ccc(NC(=O)N(CCCN2CCOCC2)Cc2cccnc2)cc1	0.0836	
Cc1ccc(C2=N/C(=C\c3c(C)nn(-c4ccccc4)c3N3CCCC3)C(=O)O2)cc1	5.3	
O=C1c2ccccc2C(=O)N1CCC1=CCCCC1	-1.52	
CCSc1nc(N2CCCCC2)c2c(c1C#N)CCCC2	0.094	
NC(=O)C[C@@H]1N[C@]2(C(=O)Nc3ccccc32)[C@@H]2C(=O)N(c3cc(C(F)(F)F)ccc3Cl)C(=O)[C@H]12	7.44	
O=C(CCc1nc(-c2ccccc2F)no1)NC1CCCCCC1	-0.733	
COC(=O)[C@@]12CCCCN1[C@H](c1ccc(-c3ccc(Cl)c(Cl)c3)cc1)[C@H]1C(=O)N(C)C(=O)[C@H]12	0.0461	
O=C(Nc1cccc(S(=O)(=O)N2CCCC2)c1)c1cncc(Br)c1	-0.951	
O=C1CCCc2nc(N3CCN(c4ccccc4)CC3)ncc21	-1.03	
Cn1c(=O)c(C(=O)Nc2ccccc2S(N)(=O)=O)c(O)c2ccccc21		14.7 µM (active)
COc1ccc(OC)c(Nc2ccc(Nc3cc(OC)ccc3OC)nn2)c1	-0.288	
CCc1sc(/C=C(/C#N)C(N)=S)cc1[N+](=O)[O-]	-3.59	
Cc1cccc(NC(=S)NCc2ccc3c(c2)cc(C)n3C)c1C	-1.59	
N#Cc1cc(Sc2ccccn2)c(Sc2ccccn2)cc1C#N	-0.639	
